Where “and” joins values, the source holds several entries; their conditions need not be identical. Equal values may be shown once. Calls of active or inactive are those of the source. How the source made its calls: active means hit-call score of the fitted dose curve at least 0.9, where 1 is the maximum; inactive means score below 0.9.
Assay: BSK_3C_VCAM1: BioMAP Diversity Plus: 3C Assay for Vascular cell adhesion molecule 1 (VCAM1) Biomarker Activity (AID 2282999)
Conditions: BioMAP 3C HUVEC, VCAM1 ELISA, cytokine-stimulated; actives raise or lower the signal
Protocol: BSK_3C is a cell-based, multiplexed-readout assay that uses umbilical vein endothelium, a human vascular primary cell, with measurements taken at 24 hours after chemical dosing in a 96-well plate.BSK_3C_VCAM1 is an assay component measured in the BSK_3C assay. It measures VCAM-1 antibody related to regulation of gene expression using ELISA technology.Data from the assay component BSK_3C_VCAM1 was analyzed into 1 assay endpoint. This assay endpoint, BSK_3C_VCAM1, was analyzed with bidirectional fitting relative to DMSO as the negative control and baseline of activity. Using a type of binding reporter, gain or loss-of-signal activity can be used to understand changes in the signaling as they relate to the gene VCAM1. Furthermore, this assay endpoint can be referred to as a primary readout, because this assay has produced multiple assay endpoints where this one serves a signaling function. To generalize the intended target to other relatable targets, this assay endpoint is annotated to the cell adhesion molecules intended target family, where the subfamily is Immunoglobulin CAM.
The levels of cell surface (or secreted, indicated by the prefix "s") biomarker endpoints were measured by ELISA. Overt cytotoxicity to cells in confluent adherent cultures (all systems other than the BT system) was assessed by measuring total protein levels using sulforhodamine B (SRB) staining in parallel cultures at the time of biomarker measurements, indicated as SRB endpoints. For proliferation assays for adherent cell types, individual cell types are cultured at sub-confluence and relative cell numbers quantified by SRB staining at time points optimized for each system (48 h: 3C and CASM3C systems; 72 h: BT and HDF3CGF systems; 96 h: SAg system). SRB was performed by staining cells with 0.1% SRB after fixation with 10% TCA and reading wells at 560 nm.Viability and proliferation of PBMC (T cells) was quantified by Alamar Blue reduction for the SAg and BT systems. For PBMC viability (referred to as PBMC Cytotoxicity within the assay endpoint names), cells were plated (75,000/well in a 96-well plate) and then chemical samples added for 1 h before addition of activators, SEB and TSST-1 (20 ng/mL final concentration each). Cells were incubated for 90 h. Then, Alamar Blue (20 uL/well) (Invitrogen, Cat DAL1100) was added for 6 h, and the plates were read with a fluorescence microplate reader at 546/580 nm (excitation/emission). For PBMC proliferation, cells were plated and activated as above but incubated for only 16 h prior to addition of Alamar Blue. Plates were read after 6 h.
For C=C[Si](OC(C)=O)(OC(C)=O)OC(C)=O, the outcome was “inactive”.
In the case of CC1OC1C1CCC2(C)OC2C1 (stereo unspecified), the outcome is reported as “inactive”.
With O=c1c2ccccc2oc2ccccc12 the outcome was “inactive”.
For CCCCC(CC)COCC1CO1 (stereo unspecified), the outcome was “inactive”.
For COCc1c(C(C)C)nc(C(C)C)c(/C=C/[C@@H](O)C[C@@H](O)CC(=O)O)c1-c1ccc(F)cc1, the outcome was “inactive”.
In the case of C#CC1(O)CC[C@H]2[C@@H]3CCC4=CCCC[C@@H]4[C@H]3CC[C@@]21C (stereo partly specified), the AC50 is reported as 10.4 µM (active).
For CCOC(=O)c1ccccc1C(=C1C=C(Br)C(=O)C(Br)=C1)c1cc(Br)c(O)c(Br)c1, the AC50 was 22.9 µM (active) and 21.4 µM (active).
For c1ccc2c(c1)ccc1ncccc12, the outcome was “inactive”.
In the case of CC(C)(c1cc(Br)c(OCCO)c(Br)c1)c1cc(Br)c(OCCO)c(Br)c1, the AC50 is reported as 27.3 µM (active).
In the case of CCCCCCCCc1ccc(Nc2ccc(CCCCCCCC)cc2)cc1, the outcome is reported as “inactive”.
For O=C(Nc1ccccc1SSc1ccccc1NC(=O)c1ccccc1)c1ccccc1, the AC50 was 11.5 µM (active).
For S=C(NC1CCCCC1)NC1CCCCC1, the outcome was “inactive”.
For CCO[Si](CCCN=C=O)(OCC)OCC, the outcome was “inactive”.
With CCCCNc1ccc(NCCCC)c2c1C(=O)c1ccccc1C2=O the outcome was “inactive”.
In the case of CCCCC(CC)COC(=O)c1ccccc1O (stereo unspecified), the outcome is reported as “inactive”.
For C=CC(=O)OCC(Br)CBr (stereo unspecified), the AC50 was 18.4 µM (active).
In the case of CCCCC/C=C\C/C=C\CCCCCCCC(=O)OC, the AC50 is reported as 30 µM (active).
In the case of C=CC=CC=CCCCCC, the outcome is reported as “inactive”.
For O=C(c1ccc(O)cc1)c1ccc(O)cc1O, the outcome was “inactive”.
For COc1ccc2nc(N)sc2c1, the outcome was “inactive”.
For CCO[Si](C)(OCC)OCC, the outcome was “inactive”.
In the case of C/C=C\C/C=C/CCCCCCCCOC(C)=O, the AC50 is reported as 26 µM (active).
For CCOc1nc(F)cc2nc(S(=O)(=O)Nc3c(Cl)cccc3C(=O)OC)nn12, the outcome was “inactive”.
In the case of C=CCOc1c(Br)cc(Br)cc1Br, the AC50 is reported as 24.3 µM (active).
For CC(C)C(=O)C(C)C, the outcome was “inactive”.
With CO[Si](OC)(OC)c1ccccc1 the outcome was “inactive”.
In the case of O=Nc1ccc(O)cc1, the outcome is reported as “inactive”.
In the case of c1ccc2c(c1)ccc1cc3c(ccc4ccccc43)cc12, the outcome is reported as “inactive”.
In the case of Nc1ccc(N)c(Cl)c1, the AC50 is reported as 7.54 µM (active) and 7.95 µM (active).
For O=C1CCCN1CCO, the outcome was “inactive”.
With CN1C(=O)N(C)C(O)C1O (stereo unspecified) the outcome was “inactive”.
With N#[N+]c1ccc2c(S(=O)(=O)[O-])cccc2c1O the outcome was “inactive”.
For c1ccc(-c2ccccn2)nc1, the outcome was “inactive”.
For CCCCCCCCCCCCCCCC[N+](C)(C)CC, the AC50 was 3.17 µM (active).
With O=C(Cl)c1cc(C(=O)Cl)cc(C(=O)Cl)c1 the AC50 was 12.7 µM (active).
In the case of C=CCOCC(O)CCl (stereo unspecified), the outcome is reported as “inactive”.
